Measured values taken from PubChem BioAssay AID1159580 (chemical genetic matrix, 2015).
Out of some 5,500 compounds screened, about 2,000 (36%) were called active. Another 18% or so got no clear call; they are omitted. Cut-off read from the data, not from the text of the source: active = normalized growth mostly below about 0.91 (no sharp cut-off); inconclusive = no clear call, values can overlap the other calls; inactive = mostly above about 0.92. This is one part of the list.

Assay: chemical genetic growth profiling, strain panel (AID 1159580);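 note: tested at 20 µM; growth read once vehicle control cultures reached saturation at 30 °C; 1 = growth at the plate median or of vehicle wells; lower values mean less growth of the strain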
Conditions: growth OD

Measured: normalized growth

O=C(O)CCC(=O)c1ccc(-c2ccccc2)cc1
inactive: S. cerevisiae deletion strains, locus YKL068W, active compounds read low 1 | S. cerevisiae deletion strains, locus YKL085W, strain MDH1 (second series), active compounds read low 0.939 | S. cerevisiae deletion strains, locus YKL085W, strain MDH1, active compounds read low 0.939 | S. cerevisiae deletion strains, locus YKL160W, strain elf1, active compounds read low 0.961 | S. cerevisiae deletion strains, locus YKL190W, strain CNB1, active compounds read low 0.996 | S. cerevisiae deletion strains, locus YKR001C, strain vps1, active compounds read low 0.92 | S. cerevisiae deletion strains, locus YKR026C, strain gcn3, active compounds read low 0.944 | S. cerevisiae deletion strains, locus YKR091W, strain srl3, active compounds read low 0.979 | S. cerevisiae deletion strains, locus YLL001W, strain dnm1, active compounds read low 0.947 | S. cerevisiae deletion strains, locus YLL026W, active compounds read low 0.989 | S. cerevisiae deletion strains, locus YLL041C, strain sdh2, active compounds read low 0.979 | S. cerevisiae deletion strains, locus YLR027C, strain aat2, active compounds read low 0.978 | S. cerevisiae deletion strains, locus YLR039C, strain RIC1, active compounds read low 0.855 | S. cerevisiae deletion strains, locus YLR058C, strain SHM2, active compounds read low 0.978 | S. cerevisiae deletion strains, locus YLR102C, strain apc9, active compounds read low 0.981 | S. cerevisiae deletion strains, locus YLR113W, strain HOG1, active compounds read low 0.865 | S. cerevisiae deletion strains, locus YLR221C, strain rsa3, active compounds read low 0.997 | S. cerevisiae deletion strains, locus YLR258W, strain gsy2, active compounds read low 1 | S. cerevisiae deletion strains, locus YLR262C, strain YPT6, active compounds read low 0.821 | S. cerevisiae deletion strains, locus YLR268W, strain sec22, active compounds read low 0.894 | S. cerevisiae deletion strains, locus YLR320W, strain mms22, active compounds read low 1.01 | S. cerevisiae deletion strains, locus YLR330W, strain CHS5, active compounds read low 0.994 | S. cerevisiae deletion strains, locus YLR342W, strain FKS1 (second series), active compounds read low 0.986 | S. cerevisiae deletion strains, locus YLR342W, strain FKS1, active compounds read low 0.934 | S. cerevisiae deletion strains, locus YLR357W, strain rsc2, active compounds read low 0.903 | S. cerevisiae deletion strains, locus YLR370C, strain arc18, active compounds read low 0.984 | S. cerevisiae deletion strains, locus YLR371W, strain rom2, active compounds read low 0.962 | S. cerevisiae deletion strains, locus YLR384C, strain iki3, active compounds read low 0.964 | S. cerevisiae deletion strains, locus YLR418C, strain cdc73, active compounds read low 0.902 | S. cerevisiae deletion strains, locus YML016C, strain PPZ1, active compounds read low 0.988 | S. cerevisiae deletion strains, locus YML032C, strain rad52, active compounds read low 0.938 | S. cerevisiae deletion strains, locus YML120C, strain ndi1, active compounds read low 0.971 | S. cerevisiae deletion strains, locus YML124C, strain tub3, active compounds read low 0.981 | S. cerevisiae deletion strains, locus YMR058W, strain fet3, active compounds read low 0.978 | S. cerevisiae deletion strains, locus YMR078C, strain ctf18, active compounds read low 0.963 | S. cerevisiae deletion strains, locus YMR125W, strain sto1, active compounds read low 0.979 | S. cerevisiae deletion strains, locus YMR129W, active compounds read low 0.987 | S. cerevisiae deletion strains, locus YMR205C, strain PFK2, active compounds read low 0.974 | S. cerevisiae deletion strains, locus YMR223W, strain ubp8, active compounds read low 0.974 | S. cerevisiae deletion strains, locus YMR231W, strain pep5, active compounds read low 0.972 | S. cerevisiae deletion strains, locus YMR263W, strain SAP30, active compounds read low 0.972 | S. cerevisiae deletion strains, locus YMR307W, strain GAS1, active compounds read low 0.939 | S. cerevisiae deletion strains, locus YNL067W, strain RPL9B, active compounds read low 0.957 | S. cerevisiae deletion strains, locus YNL071W, strain lat1, active compounds read low 0.951 | S. cerevisiae deletion strains, locus YNL128W, strain TEP1, active compounds read low 0.982 | S. cerevisiae deletion strains, locus YNL153C, strain GIM3, active compounds read low 0.985 | S. cerevisiae deletion strains, locus YNL209W, strain ssb2, active compounds read low 0.993 | S. cerevisiae deletion strains, locus YNL233W, strain BNI4, active compounds read low 0.97 | S. cerevisiae deletion strains, locus YNL248C, strain rpa49, active compounds read low 0.993 | S. cerevisiae deletion strains, locus YNL250W, strain rad50, active compounds read low 0.977 | S. cerevisiae deletion strains, locus YNL307C, strain MCK1, active compounds read low 0.963 | S. cerevisiae deletion strains, locus YNL322C, strain KRE1 (second series), active compounds read low 0.97 | S. cerevisiae deletion strains, locus YNL322C, strain KRE1, active compounds read low 0.998 | S. cerevisiae deletion strains, locus YNR049C, strain mso1, active compounds read low 0.987 | S. cerevisiae deletion strains, locus YNR052C, strain pop2, active compounds read low 0.972 | S. cerevisiae deletion strains, locus YOL006C, strain TOP1, active compounds read low 0.889 | S. cerevisiae deletion strains, locus YOL012C, strain htz1 0.779 | S. cerevisiae deletion strains, locus YOL147C, strain pex11, active compounds read low 0.98 | S. cerevisiae deletion strains, locus YOR001W, strain rrp6, active compounds read low 0.955 | S. cerevisiae deletion strains, locus YOR061W, strain CKA2, active compounds read low 0.956 | S. cerevisiae deletion strains, locus YOR069W, strain VPS5, active compounds read low 0.987 | S. cerevisiae deletion strains, locus YOR070C, strain gyp1, active compounds read low 0.988 | S. cerevisiae deletion strains, locus YOR080W, strain dia2, active compounds read low 0.979 | S. cerevisiae deletion strains, locus YOR083W, strain WHI5, active compounds read low 0.953 | S. cerevisiae deletion strains, locus YOR106W, strain vam3, active compounds read low 0.935 | S. cerevisiae deletion strains, locus YOR136W, strain idh2, active compounds read low 0.968 | S. cerevisiae deletion strains, locus YOR144C, strain elg1, active compounds read low 0.972 | S. cerevisiae deletion strains, locus YOR184W, strain ser1, active compounds read low 0.905 | S. cerevisiae deletion strains, locus YOR265W, strain rbl2, active compounds read low 0.996 | S. cerevisiae deletion strains, locus YOR270C, strain vph1, active compounds read low 0.95 | S. cerevisiae deletion strains, locus YOR290C, strain snf2, active compounds read low 0.978 | S. cerevisiae deletion strains, locus YOR316C, strain cot1, active compounds read low 0.984 | S. cerevisiae deletion strains, locus YPL051W, strain arl3, active compounds read low 0.958 | S. cerevisiae deletion strains, locus YPL055C, strain LGE1, active compounds read low 0.973 | S. cerevisiae deletion strains, locus YPL078C, strain atp4, active compounds read low 0.941 | S. cerevisiae deletion strains, locus YPL106C, strain sse1, active compounds read low 1.06 | S. cerevisiae deletion strains, locus YPL240C, strain hsp82, active compounds read low 0.999 | S. cerevisiae deletion strains, locus YPL241C, strain CIN2, active compounds read low 0.996 | S. cerevisiae deletion strains, locus YPR119W, strain clb2, active compounds read low 0.972 | S. cerevisiae deletion strains, locus YPR141C, strain kar3, active compounds read low 1.01 | S. cerevisiae deletion strains, locus YPR163C, strain tif3, active compounds read low 0.967 | S. cerevisiae deletion strains, locus YPR167C, strain met16, active compounds read low 0.967 | S. cerevisiae deletion strains, strain wtn01, active compounds read low 0.932 | S. cerevisiae strains, strain wild type, active compounds read low 0.99
active: S. cerevisiae deletion strains, locus YKL009W, strain mrt4, active compounds read low 0.799 | S. cerevisiae deletion strains, locus YLR262C, strain YPT6 (second series), active compounds read low 0.765 | S. cerevisiae deletion strains, locus YNL183C, strain NPR1, active compounds read low 0.724 | S. cerevisiae deletion strains, locus YNL271C, strain bni1, active compounds read low 0.909 | S. cerevisiae deletion strains, locus YNL298W, strain CLA4, active compounds read low 0.826 | S. cerevisiae deletion strains, locus YOR231W, strain MKK1, active compounds read low 0.724 | S. cerevisiae deletion strains, locus YPL256C, strain CLN2, active compounds read low 0.78
